The text below walks through data of PubChem BioAssay (NCATS).

A short description of assay [1]: qHTS Assay for Identification of Small Molecule Antagonists for Thrombopoietin (TPO) Signaling Pathway (AID 918). Further: potency means the concentration at half of the fitted maximal effect; nearly all actives have a fitted effect of over 60% in size. The note with it: TPO-dependent cell signaling reporter, antagonist mode. The procedure:
NIH Molecular Libraries Screening Centers Network [MLSCN]
NIH Chemical Genomics Center [NCGC]
The thrombopoietin (TPO) signaling pathway was assayed in murine Ba/F3 cells stably transfected with the human TPO receptor and a luciferase reporter gene controlled by the Glycoprotein IIb promoter (provided by Axxam). BaF3 cells are an IL-3-dependent pro B cell line that upon TPO stimulation, undergo cell division and induce the megakaryocyte marker, Glycoprotein IIb. The assay was screened at the EC50 of TPO (26 pM) to identify inhibitors of the pathway.
NCGC Assay Protocol Summary:
Cells were maintained at 37 C and 5% CO2in RPMI with 10% fetal bovine serum, 0.5 ng/mL murine IL-3, 100U/ml penicillin and 100 ug/ml streptomycin. Prior to plating, cells were incubated overnight in medium without IL-3. Cells were plated at 250 cells/5uL/well into white solid 1536-well plates, 23 nL of compounds were delivered by a pin tool, and 1 uL of TPO (26 pM final concentration in IL-3 deficient medium) was added. Following 24 hrs of incubation at 37 C and 5% CO2, 4 uL of Steadylite detector mix (PerkinElmer) was added, the plates incubated at room temperature for 10 min and luminescence was measured for 10 s and 2X binning by a ViewLux detector (Perkin Elmer).

Assay [2] can be described thus: Confirmation and Secondary Assay for Modulators of Hemoglobin Beta Chain Splicing at IVS2 705 locus (AID 930).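 Further: HeLa cells stably expressing the EGFP-705 splicing reporter; GFP fluorescence per well restored by corrected splicing of the IVS2-705 intron in EGFP.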 The following applies: HeLa EGFP-705 splicing reporter, GFP fluorescence, 48 h; series mostly up to 46.1 µM. In outline:
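Per-well GFP, captured at 1 x 8 µm resolution with 488 nm excitation, served as the read-out for HeLa EGFP-705 cells incubated 2 days with test compound versus DMSO.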

Assay [3] concerns the target Muscarinic acetylcholine receptor M1 (Rattus norvegicus) (UniProt P08482). Description: qHTS Assay for Antagonists of Acetylcholine Muscarinic M1 Receptor: Measurement of IP-One Response (AID 944). Further: nearly all actives have a fitted effect of over 75% in size. Further: potency means the concentration at half of the fitted maximal effect. The following applies: CHO-M1 cells, IP-One HTRF, antagonist mode; series mostly up to 46.1 µM. In short, it runs like this:
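Read-out: HTRF competition between d2-IP1 and Eu-cryptate anti-IP1 antibody, emission 620 and 665 nm. Stimulus was carbachol, EC80 (200 nM), for 30 min in M1-CHO cells (rat receptor), after 10 min compound pre-treatment.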

Assay [4] can be described thus: qHTS Assay for Identification of Small Molecule Agonists for Thrombopoietin (TPO) Signaling Pathway (AID 917). The following applies: TPO signaling pathway reporter cells, agonist qHTS, stimulated with TPO at its EC50; series mostly up to 38.5 µM. In short, it runs like this: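 Human TPO receptor–transfected Ba/F3 cells (murine, IL-3-dependent) in IL-3-deficient medium; compounds plus TPO at EC50, 26 pM final; 24 hrs, 37 C; GpIIb-luciferase luminescence after 10 min RT detection.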
On the technique in general: Quantitative high-throughput screening tests each substance at several concentrations.

Assay [5] has as its target Pyruvate kinase (Leishmania mexicana) (UniProt Q27686). In words: qHTS Validation Assay for Inhibitors of Leishmania Mexicana Pyruvate Kinase (AID 945). The note with it: purified L. mexicana pyruvate kinase, enzyme activity, E451W mutant enzyme; series mostly up to 57.5 µM. In short, it runs like this:
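An endpoint luciferase assay: 0.2 nM LmPYK E451W turns over 0.5 mM PEP with 0.1 mM ADP for 1 h at room temperature, pH 7.2, before PKLight addition. Values are normalized to DMSO-only wells.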

Assay [6] in a line: Cell Viability - LYMP2-001 (AID 921).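 Further: cells exposed to compound for 24 h at 37 °C; nearly all actives have a fitted effect of over 70% in size.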 The following applies: LYMP2-001 lymphoblastoid cell viability; series mostly up to 92.2 µM. In short, it runs like this:
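A lymphoblastoid cell line of human origin was treated with library compounds across a concentration series for 24 hours, and viable cell number was estimated from ATP-driven luciferase light output. Hill modeling gave AC50.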

The nature of assay [7]: MultiTox-Fluor Cytotoxicity Assay - LYMP1-001 - Dead Cells (AID 946). Further: potency means the concentration at half of the fitted maximal effect. The note with it: LYMP1-001 lymphoblastoid cells, dead-cell protease fluorescence; series mostly up to 92.2 µM. In short, it runs like this: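 Cytotoxicity as increased dead-cell protease fluorescence (bis-AAF-R110, 485/520 nm), read 60 min after MultiTox-Fluor reagent. Human lymphoblastoid line exposed 16 h; Hill-fitted AC50, with DMSO as 0% and 15 uM tetraoctylammonium bromide as 100%.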

Assay [8] is described as follows: MultiTox-Fluor Cytotoxicity Assay - LYMP1-001 - Live Cells (AID 947). The following applies: LYMP1-001 lymphoblastoid cells, live-cell protease fluorescence viability; series mostly up to 92.2 µM.
The target in assay [9] is Muscarinic acetylcholine receptor M1 (Rattus norvegicus) (UniProt P08482). Description: qHTS Assay for Antagonists of Acetylcholine Muscarinic M1 Receptor: Kinetic Measurement of Intracellular Calcium Response (AID 943). Further: nearly all actives have a fitted effect of over 75% in size. Further: potency means the concentration at half of the fitted maximal effect. The following applies: M1-expressing cells, kinetic intracellular calcium fluorescence; series mostly up to 35.3 µM. In short, it runs like this: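 Read-out: peak over basal Fluo-4 fluorescence, kinetic at 1 Hz for 4 min after EC80 carbachol (100 nM final). Rat M1-CHO cells, dye loaded 1 h at 37C, compound added 10 min before agonist.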

SMILES strings stand for the structures. Values joined by “and” are separate entries in the source; they are usually repeats but may differ in a detail not shown here. Identical values can stand only once. Values without a mark were called inactive. Inconclusive results are not listed. Where a call stands in place of a potency, no number is given. Active and inactive are the calls of the source. The call rests on the fitted dose curve; in most records, active means well fitted curve in the direction sought with a large enough effect; inconclusive means small, poorly fitted or top-dose-only effect, or another doubt; inactive means no such curve, though single readings can be large; an effect the other way counts as inactive or inconclusive.

Muscarinic acetylcholine receptor M1 (Rattus norvegicus), sequence (P08482 whole entry, looked up): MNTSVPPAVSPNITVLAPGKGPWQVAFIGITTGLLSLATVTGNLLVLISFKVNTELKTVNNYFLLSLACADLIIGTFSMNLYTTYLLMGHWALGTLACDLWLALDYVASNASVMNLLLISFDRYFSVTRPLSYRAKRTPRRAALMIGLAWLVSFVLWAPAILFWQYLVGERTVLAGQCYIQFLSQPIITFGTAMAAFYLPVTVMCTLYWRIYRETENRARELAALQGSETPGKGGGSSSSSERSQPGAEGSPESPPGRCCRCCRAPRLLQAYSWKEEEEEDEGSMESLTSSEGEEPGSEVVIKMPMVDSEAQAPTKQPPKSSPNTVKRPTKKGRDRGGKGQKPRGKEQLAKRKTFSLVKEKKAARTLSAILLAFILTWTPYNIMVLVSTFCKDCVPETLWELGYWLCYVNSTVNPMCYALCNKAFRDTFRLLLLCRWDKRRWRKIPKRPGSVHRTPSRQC
Pyruvate kinase (Leishmania mexicana), sequence (Q27686 2-499 E452W): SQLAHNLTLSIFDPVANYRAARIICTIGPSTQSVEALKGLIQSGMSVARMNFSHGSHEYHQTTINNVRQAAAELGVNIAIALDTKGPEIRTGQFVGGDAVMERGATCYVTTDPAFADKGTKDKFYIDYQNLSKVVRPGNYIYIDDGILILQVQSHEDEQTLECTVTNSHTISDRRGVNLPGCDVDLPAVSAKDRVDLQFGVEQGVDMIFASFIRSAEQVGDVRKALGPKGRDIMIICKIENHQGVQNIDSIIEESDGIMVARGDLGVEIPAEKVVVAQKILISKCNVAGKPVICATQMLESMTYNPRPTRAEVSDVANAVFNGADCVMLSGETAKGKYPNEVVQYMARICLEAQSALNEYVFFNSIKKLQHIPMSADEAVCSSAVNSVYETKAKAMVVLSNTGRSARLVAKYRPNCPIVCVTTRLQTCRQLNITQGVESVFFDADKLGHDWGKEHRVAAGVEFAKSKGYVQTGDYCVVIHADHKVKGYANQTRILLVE

For the compound `O=C1c2c(O)ccc(O)c2C(=O)c2c(NCCNCCO)ccc(NCCNCCO)c21`, the results for the Potency in assay [1] and in assay [3] were 25.1 nM (active) and 5010 nM (active), respectively. Further, in [2], the call was inactive.
With `CCOC(=O)C(C)(C)Oc1ccc(Cl)cc1`, the Potency entry in assay [4], in assay [3] and in assay [5] was “inactive” in each case.
For `CCOC(=O)c1ncn2c1CN(C)C(=O)c1cc(F)ccc1-2`, the Potency result in assay [4] and in [5] was “inactive” in each case.
With `NC(=O)NO`, the Potency result in assay [4] and in assay [5] was “inactive” throughout. The call in [2] was inactive.
Consider `Cc1cn([C@H]2C[C@H](N=[N+]=[N-])[C@@H](CO)O2)c(=O)[nH]c1=O`, for which the outcome in [6] and in assay [8] was inactive. In addition, the Potency result in assay [7] is “inactive”.
`OCCN(CCO)c1nc(N2CCCCC2)c2nc(N(CCO)CCO)nc(N3CCCCC3)c2n1`: in assay [2], the result was inactive. The Potency result in assay [5] is “inactive”.
With `OCCN1CCN(CCCN2c3ccccc3Sc3ccc(C(F)(F)F)cc32)CC1`, the outcome in assay [2] was inactive. For the same compound, in [5], the Potency entry was “inactive”.
`COc1ccccc1OCC(O)CN1CCN(CC(=O)Nc2c(C)cccc2C)CC1` (configuration not stated): in [2], the outcome was inactive.
For the compound `CC(COc1ccccc1)N(CCCl)Cc1ccccc1` (configuration not stated), the compound was called inactive in assay [2] and in assay [8]. Moreover, the Potency result in assay [7] is “inactive”.
In the case of `COc1cc2c(c(OC)c1OC)-c1ccc(OC)c(=O)cc1[C@@H](NC(C)=O)CC2`, the Potency entry in [3] and in assay [5] was “inactive” throughout. Also, in [7], the Potency was 63.1 nM (active) and 100 nM (active).
With `CN(C)C(=N)N=C(N)N`, the call in assay [2] was inactive.
`CNCCCC12CCC(c3ccccc31)c1ccccc12`: the compound was called inactive in assay [2]. Also, the Potency entry in assay [5] is “inactive”.
On to `CN(C)CCCN1c2ccccc2CCc2ccc(Cl)cc21`, for which, in assay [2], the call was inactive. Moreover, in [5], the Potency result is “inactive”.
In the case of `CC1COc2c(N3CCN(C)CC3)c(F)cc3c(=O)c(C(=O)O)cn1c23` (configuration not stated), the compound was classed as inactive in assay [2].
On the same count and under the same terms, the same measure for `CN1CCN2c3ccccc3Cc3ccccc3C2C1` (configuration not stated): “inactive”.
For the compound `CN(C)CCOC(c1ccccc1)c1ccccc1`, the compound was classed as inactive in assay [2]. The Potency result in assay [5] is “inactive”.
Consider `CCCNCC(O)COc1ccccc1C(=O)CCc1ccccc1` (configuration not stated), for which, in assay [2], the outcome was inactive.
On the same count and under the same terms, as for `CC(C(=O)O)c1cccc(C(=O)c2ccccc2)c1` (configuration not stated), the entry is “inactive”; as for `CC(=O)OCC(CCn1cnc2cnc(N)nc21)COC(C)=O`, “inactive”.
For `COc1ccccc1OCCNCC(O)COc1cccc2[nH]c3ccccc3c12` (configuration not stated), the compound was called inactive in assay [2].
Consider `CC[C@@]1(O)C(=O)OCc2c1cc1n(c2=O)Cc2cc3c(CN(C)C)c(O)ccc3nc2-1`, for which the compound was classed as inactive in [2].
Consider `O=C(CCCN1CCC(O)(c2ccc(Cl)cc2)CC1)c1ccc(F)cc1`, for which the compound was classed as inactive in assay [2]. Besides, the Potency result in [5] is “inactive”.
For `O=C1N(c2ccccc2)c2ccccc2C1(Cc1ccncc1)Cc1ccncc1`, the Potency result in assay [9], in assay [3] and in [5] was “inactive” throughout.
For `COc1cc2nc(N(C)CCCNC(=O)C3CCCO3)nc(N)c2cc1OC` (configuration not stated), the outcome in assay [2] was inactive.
On the same count and under the same terms, the same measure for `CCC1(C)CC(=O)NC1=O` (configuration not stated): “inactive”.
In the case of `Cc1ccc(C(=O)Nc2ccc(S(=O)(=O)O)c3cc(S(=O)(=O)O)cc(S(=O)(=O)O)c23)cc1NC(=O)c1cccc(NC(=O)Nc2cccc(C(=O)Nc3cc(C(=O)Nc4ccc(S(=O)(=O)O)c5cc(S(=O)(=O)O)cc(S(=O)(=O)O)c45)ccc3C)c2)c1`, the compound was classed as inactive in [2]. Besides, in assay [9], the Potency is 1580 nM (active). Further, the Potency entry in assay [3] and in assay [5] was “inactive” in each case.
On to `CN1CCN(CCCN2c3ccccc3Sc3ccc(Cl)cc32)CC1`, for which, in [2], the result was inactive. In addition, the Potency result in [5] was “inactive”.
Turning to `CCCCc1oc2ccccc2c1C(=O)c1cc(I)c(OCCN(CC)CC)c(I)c1`, in assay [2], the compound was called inactive. For the same compound, the Potency entry in assay [3] and in [5] was “inactive” each time.
Consider `CC12CC3CC(C)(C1)CC(N)(C3)C2`, for which the result in assay [2] was inactive.
The same measure, in the same setting: the same measure for `NC(CO)C(=O)NNCc1ccc(O)c(O)c1O` (configuration not stated): “inactive”.
With `CN(C)C(=O)C(CCN1CCC(O)(c2ccc(Cl)cc2)CC1)(c1ccccc1)c1ccccc1`, in assay [2], the compound was called inactive. In assay [5], the Potency result was “inactive”.
Consider `COC(=O)Nc1nc2ccc(C(=O)c3cccs3)cc2[nH]1`, for which the outcome in assay [2] was inactive. Also, in [5], the Potency result is “inactive”.
For the compound `COc1ccc(CCN(C)CCCC(C#N)(c2ccc(OC)c(OC)c2)C(C)C)cc1OC` (configuration not stated), in [7], the Potency entry is “inactive”. The call in assay [8] was inactive.
Consider `CN(C)CCC=C1c2ccccc2C=Cc2ccccc21`, for which the compound was classed as inactive in [2]. The Potency in assay [9] is 31.6 nM (active); in assay [3] it was 112 nM (active). Further, in assay [5], the Potency result was “inactive”.
